Source: PubChem BioAssay
In the library only some 5.2% were active in any assay of this set; here they are far more common.
Tau fibril ThT: tau fibrillization inhibition (ThT binding); recombinant tau K18 P301L, heparin-induced fibrillization, ThT fluorescence; Potency, µM (series often up to 57.4 µM), most hits filed as inhibitors; 270,000 tested, 2.1% active; note: nearly all actives have a fitted effect of over 55% in size
Target sequence (P10636 561-689 P618L limits assumed): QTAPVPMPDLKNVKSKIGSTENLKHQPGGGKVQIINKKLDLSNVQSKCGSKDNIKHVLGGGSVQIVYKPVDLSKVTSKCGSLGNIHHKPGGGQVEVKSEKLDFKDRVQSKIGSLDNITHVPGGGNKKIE
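Fibril formation assay: tau K18 P301L at 15 uM with trace Alexa 594 label, heparin inducer 20 uM, pH 7 sodium acetate buffer, 37 C for 6 hr; endpoint ThT signal.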
Tau fibril FP: tau fibrillization inhibition (FP) | P10636 | K18 P301L tau heparin fibrillization, Alexa594 FP, 6 h | Potency, µM (doses to about 57.7 µM), most hits filed as inhibitors | 280,000 tested, 0.39% active; note: nearly all actives have a fitted effect of over 55% in size
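K18 P301L tau (15 uM unlabeled/0.24 uM Alexa 594-labeled, final) + compound + heparin 20 uM final; 100 mM NaOAc pH 7; 6 hr 37 C; ThT 30 uM final added, 1 hr RT; FP ex 555/em 632 nm.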
FBPA coupling cs: coupling enzyme interference in Giardia aldolase counter-screen; coupling enzyme system counterscreen, AmpLite Red fluorescence; activity change, negative = inhibition, % at 58.2 µM, hits read low; 290,000 tested, 0.67% active; in the data active = activity change below about -30%
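Coupling enzymes only (glyceraldehyde-3-phosphate) + compound, at 57.5 uM final, 10 min RT; add substrate/coupling/AmpLite Red mix, 20 min RT; fluorescence ex 525/em 598 nm. Actives flag coupling-system interference.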
Sfp inh: blocks B. subtilis Sfp PPTase activity | Q9F4F7 | Biochemical Sfp PPTase activity, qHTS | Potency, µM, usual class: inhibitors | 310,000 tested, 3.5% active;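 note: the enzyme is Sfp with the accession as filed and its product quenches rhodamine fluorescence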
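Fluorescence-quenching assay: 15 nM Sfp-PPTase preincubated 15 min at room temperature with compound, then 5 uM rhodamine-CoA and 12.5 uM BHQ-2-labelled YbbR peptide added. Fluorescence (ex 525/em 598 nm) read at start and after 30 min; difference gives rate.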
Tau fluor counter: counter-screen for tau fibril formation inhibitors; tau K18 P301L Alexa594 fluorescence, heparin fibrillization; Potency, µM (top dose mostly 57.7 µM); 280,000 tested, 0.93% active; note: nearly all actives have a fitted effect of over 55% in size
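Human tau K18 P301L (15 uM unlabeled, 0.24 uM Alexa 594-labeled) in 100 mM sodium acetate pH 7 with 20 uM heparin, 6 hr at 37 C. ThT 30 uM added, 1 hr ambient; Alexa 594 FP and total fluorescence read at 555/632 nm.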
Hits are given with their value; - = inactive; ? = inconclusive; . = no result shown; ! = a repeat was not active; [ ] = another dose, or the depositor's remark. Unless noted, calls come from the whole dose curve; as a rule, active = well fitted curve in the direction sought with a large enough effect; inconclusive = small, poorly fitted or top-dose-only effect, or another doubt; inactive = no such curve, though single readings can be large; an effect the other way counts as inactive or inconclusive.

SMILES | Tau fibril ThT | Tau fibril FP | FBPA coupling cs | Sfp inh | Tau fluor counter
CN1CCN(C(=O)c2cc(COc3c(F)cccc3F)on2)CC1c1ccccc1 (stereo not drawn) | - | - | - | 10µM | -
Nc1ncnc2c1nc(N1CCCCC1)n2[C@@H]1O[C@@H]2COP(=O)(O)O[C@H]2[C@H]1O | . | . | - | - | .
O=C1CSC2(N1)C1CC3CC(C1)CC2C3 (stereo not drawn) | - | - | - | - | -
CCOC(=O)C1CCCN(Cc2cn3c(-c4cccc(Br)c4)nnc3s2)C1 (stereo not drawn) | - | - | . | . | -
CCOC(=O)N1CCN(C(=O)CCCn2c(=S)[nH]c3ccsc3c2=O)CC1 | ? | - | - | 56µM | -
COC(=O)c1ccccc1NC(=O)Cn1c(=O)n(CCCC(=O)NCc2ccccc2Cl)c(=O)c2ccccc21 | - | - | . | . | -
COc1cc([N+](=O)[O-])cc(/C=N/NC(=O)C(C)Nc2cccc(C)c2)c1O (stereo not drawn) | 11µM | - | - | - | -
CCC(Nc1ccc(-c2nc(-c3ccco3)no2)cc1[N+](=O)[O-])c1ccccc1 (stereo not drawn) | - | - | . | . | -
COC(=O)[C@H](CC(C)C)NC(=O)Nc1ccc(S(N)(=O)=O)cc1 | - | - | - | 79.4µM | -
Cc1cc(C)c(Cn2c(=O)n(-c3ccccc3Cl)c(=O)c3c(C)c(C(=O)N(C)C)sc32)c(C)c1 | - | - | . | . | -
COC(=O)CCCC1=CC2=C(c3ccccc3)C(=O)C(C)(OC(=O)C3CCCC3)C(=O)C2=CN1Cc1ccccc1 (stereo not drawn) | -[11.5 µM] | -[11.6 µM] | - | - | -[11.6 µM]
CCc1nnc(NC(=O)c2ccc(OC)cc2OC)s1 | - | - | - | - | -
CCN(CC)CCOCCOC(=O)C(CC)(CC)c1ccccc1 (tested in a mixture with another compound) | . | . | . | - | .
CC1(C)OC(c2ccccc2)=C/C(=C\C=N\NC(=O)c2ccncc2)O1 | 11µM | ? | - | - | ?
Cc1cc(C)c(C#N)c(SCSCc2ccccc2)n1 | - | ? | - | 20µM | -
CC(C)COc1ccc(C(=O)Nc2onc3c2CCCC3)cc1 | ? | - | . | . | ?
C=CCNc1sc(C(=O)c2cccs2)c(N)c1C#N | - | - | - | - | -
CCC(=O)N1CCc2cc(S(=O)(=O)NC(C(=O)NCCc3cccc(C)c3)C(C)C)ccc21 (stereo not drawn) | - | - | . | . | -
COc1ccc(N/N=C(\C#N)C(=N)SCc2ccccc2)cc1 | 14.1µM | - | - | - | ?
COCOc1cc(OC)ccc1C(=O)/C=C/c1cccc(C(F)(F)F)c1 | - | - | - | - | -
COc1ccc(/C=C/C2=C[C@]3(C)C[C@]2(C)[C@H](c2ccc(OC)cc2)CC3=O)cc1 | - | - | - | - | -
CC(=O)Nc1cccc(-c2csc(Nc3ccccn3)n2)c1 | ? | - | - | 89µM | ?
O=C(O)CCCn1cc(NC(=O)c2cccc(F)c2)cn1 | - | - | - | - | -
CCc1ccc(-n2c(=O)c3ccccc3n3c(=S)[nH]nc23)cc1 | . | . | - | 45µM | .
COC(=O)C1=C[C@@H](C(=O)OC)C2C3=C(C(=O)[C@@]2(C)NC(=O)c2ccccc2)[C@H](C)[C@@H]2C(=O)N(C)C(=O)[C@@H]2[C@@H]3C1 (stereo partly drawn) | . | . | - | - | .
SMILES | Tau fibril ThT | Tau fibril FP | FBPA coupling cs | Sfp inh | Tau fluor counter
CC(c1ccccc1)C1CC(=O)N(Cc2ccco2)C1=O (stereo not drawn) | - | - | - | 22.4µM | -
COC(=O)CSc1nc2sc3c(c2c(=O)n1-c1ccc(C)cc1)CC(C(C)C)OC3 (stereo not drawn) | - | - | . | . | -
O=C(Nc1ccc2ccccc2c1)N1CCN(c2ncccc2C(F)(F)F)CC1 | - | - | -50 | - | -
N#CC1=C(N)NC(SCc2ccc(Cl)cc2)=C(C#N)C12CCCCC2 | ? | - | - | - | 8.9µM[quencher]
N[C@@H](Cc1cc(I)c(Oc2ccc(O)cc2)c(I)c1)C(=O)O | - | - | . | - | -
CC(C)(C)n1nnnc1C(c1ccncc1)N1CCN(c2ccc(O)cc2)CC1 (stereo not drawn) | - | - | - | 16µM | -
O=c1[nH]c2cc3c(cc2cc1CN(Cc1cccnc1)Cc1nnnn1Cc1ccco1)OCCO3 | - | - | - | 15.8µM | -
CCn1cc(C(=O)NC(=S)Nc2cccc(O)c2)cn1 | - | - | - | 79µM | -
O=C(COC(=O)c1ccc2c(c1)C(=O)N(c1cccc3ncccc13)C2=O)c1ccc(Cl)cc1 | ? | - | - | 28µM | -
CNc1ccccc(C(=O)/C=C/c2ccccc2OC)c1=O | 16µM | ? | -30 | 32µM | ?
COc1cccc(OCCSc2nc(N)cc(N)n2)c1 | ? | - | - | - | -
CSc1ccc(CCNC(=O)C2CCCN(S(=O)(=O)N(C)c3ccc(F)cc3)C2)cc1 (stereo not drawn) | - | - | . | . | -
COc1cccc(-c2ccc3c(N)c(C(=O)NC4CC4)sc3n2)c1 | ? | - | - | - | 16µM[quencher]
COc1ccc(CCNc2nc(-c3ccncc3)cs2)cc1OC | . | - | - | ? | -
CCCCCCCC1=Cc2ccccc2C(C(C(C)=O)C(=O)OC)N1C(=O)OC (stereo not drawn) | -[11.5 µM] | -[11.6 µM] | - | - | -[11.6 µM]
CCOC(=O)C(=O)NCc1ccc(/C=C2/N=C(C)C(C(=O)OCC)=C2O)o1 | ? | - | - | 22.4µM | -
COc1ccc2c(c1)c1ccc3c(c1n2C)C(=O)C=CC3=O | 5.01µM | 15.8µM | - | 2.24µM | 3.55µM[quencher]
Cc1ccc2nc(CSc3nc(C)cc(C)c3C#N)[nH]c2c1 | 13µM | ? | - | - | ?
O=[N+]([O-])c1ccc(N=Nc2c(O)[nH]c3ccc(F)cc23)cc1 | . | . | - | - | .
Cc1ccc(Cl)cc1-n1ncc2c(Nc3ccc4c(c3)OCCO4)ncnc21 | - | - | . | . | ?
COC(=O)c1ccc(C2/C(=C(/O)c3ccc(OC)cc3)C(=O)C(=O)N2Cc2ccco2)cc1 (stereo not drawn) | ? | - | - | 22.4µM | -
O=C1C(Cl)=C(N2CCCCC2)C(=O)N1Cc1ccccc1 | ? | - | - | - | -
CN(C)c1ccc(-c2nc3ccccn3c2/N=C/c2ccc(Br)cc2)cc1 | 14µM | ? | - | - | ?
O=C1Nc2ccccc2C(=O)C1(Cl)Cc1ccccc1 (stereo not drawn) | ? | ? | - | 18µM | -
